# From PubChem BioAssay
# Where “and” joins values, the source holds several entries; their conditions need not be identical. Identical values can stand only once. Inconclusive results are not listed. Calls of active or inactive are those of the source.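 Rule for the calls, unless noted: active = mean z-score across replicates of 1.96 or higher in either the MELAS or the Rieske mutant cell line; inactive = the rest.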
# Key:
# [1] = growth inhibition of DIPG cells – cell-based, MIPE4.0 library, CellTiter-Glo luminescence, qHTS (AID 1347066; cut-off not given, nearly all actives have AC50 up to about 30 µM;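 note: cells exposed to compound for 48 hours before readout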); conditions: SU-DIPG-VI viability, CellTiter-Glo ATP luminescence
# [2] = viability loss with induced miR-34 in A549 – imaging, A549 dox-inducible miR-34, nuclei and caspase counts, primary screen (AID 1347080;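 active = compounds whose cell count with miR-34 switched on is under 0.7 times the count with it off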); conditions: A549 miR-34 inducible, Hoechst nuclei count, 48 h
# [3] = MELAS cybrid and Rieske KO viability enhancers – cell-based, MELAS cybrids, Rieske KO mouse fibroblasts, CellTiter-Glo, primary screen (AID 1508586); conditions: low glucose;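 note: z relative to plate mean and SD of compound and empty wells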
# [4] = target: NAD(+) hydrolase SARM1 (Homo sapiens) (UniProt Q6SZW1); test: blocking NAD cleavage by SARM1 SAM-TIR – cell lysate, NAD-Glo luminescence (AID 1508614;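 active = compound whose remaining NAD level is above about 45 nM, limit read from the data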;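 note: higher remaining NAD means stronger inhibition of SARM1 NADase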); conditions: SAM-TIR HEK293T lysate NADase, at 1 µM, stronger effect = higher value
# [5] = target: Mitogen-activated protein kinase 7 (Homo sapiens) (UniProt Q13164); test: Gal4-ERK5 driven luciferase induction – cell-based, HTS, primary screen (AID 1508626;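 active = luciferase signal above three times the same-plate solvent-only control wells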;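 note: luciferase driven by Gal4-ERK5 fusion binding five Gal4 sites before minimal TATA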); conditions: HeLa Gal4-ERK5 transactivation, 18 h, at 5 µM, stronger effect = higher value
# [6] = galactose survival enhancers in mitochondrial complex I cybrids – cell-based, galactose medium, ATP luminescence, primary screen (AID 1645843;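 active = z-score of at least 1.8 in each of two replicates, scored against plate mean and spread of sample wells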;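 note: positive z means more ATP and so rescue of galactose-driven cybrid death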); conditions: complex I mutant cybrid cells, 72 h, stronger effect = higher value
# [7] = growth inhibition, single agent or in combination, cell-based, chromothripsis tumors, cisplatin or BGB combos (AID 1671449; in the data active = inhibition above about 80%;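 note: cells exposed for 96 hours; 0% = vehicle DMSO and 100% = killing by high DMSO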); conditions: LFS_MB_P medulloblastoma cells
# [8] = growth inhibition, single agent and combos, cell-based, chromothripsis tumors, cisplatin or BGB combos (AID 1671450; in the data active = inhibition above about 80%;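 note: cells exposed to compound for four days; 0% = vehicle DMSO and 100% = cell killing by high DMSO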); conditions: HDN33 neuroblastoma cells, stronger effect = higher value
# [9] = growth inhibition, single agents and combos, ICB984, cell-based, cisplatin or BGB combos, synergistic combos for chromothripsis tumors (AID 1671451; call rule not given here;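 note: cells exposed for 96 hours before readout; 0% = vehicle DMSO and 100% = killing by high DMSO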); conditions: ICB984 medulloblastoma cells, drug combinations, stronger effect = higher value
# [10] = growth inhibition, single agents and combos, LFS_MB_1R, cell-based, cisplatin or BGB combos, synergistic combos for chromothripsis tumors (AID 1671452; in the data active = inhibition above about 80%;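 note: cells exposed for 96 hours before readout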); conditions: LFS_MB_1R medulloblastoma cells, stronger effect = higher value
# [11] = growth inhibition, single agents and combos, HTB85, cell-based, BGB or cisplatin IC20 combos, synergistic combos for chromothripsis tumors (AID 1671453; in the data active = inhibition above about 80%;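 note: cells exposed for 96 hours before readout; 0% = vehicle DMSO and 100% = high DMSO killing control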); conditions: HTB85 osteosarcoma cells, drug combinations, stronger effect = higher value
# [12] = growth inhibition, single agents and combos, CRL2098, cell-based, BGB or cisplatin IC20 combos, synergistic combos for chromothripsis tumors (AID 1671454; in the data active = inhibition above about 80%;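 note: cells exposed for 96 h before readout; 0% = vehicle DMSO and 100% = killing by high DMSO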); conditions: CRL2098 osteosarcoma cells, drug combinations, stronger effect = higher value
# [13] = growth inhibition, single agents and combos, HD-MB03, cell-based, BGB or cisplatin IC20 combos, synergistic combos for chromothripsis tumors (AID 1671455; in the data active = inhibition above about 83%;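 note: 0% = vehicle DMSO and 100% = high DMSO as cytotoxic control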); conditions: HD-MB03 medulloblastoma cells, stronger effect = higher value
# [14] = blockers of cellular phospholipid synthesis – cell-based, LOPAC library, screen 4, primary screen (AID 1347384; call rule not given here); conditions: animal cells, phospholipid biosynthesis inhibition screen; at 10 µM
# [15] = growth inhibition of DIPG cells – cell-based, MIPE5.0 library, qHTS (AID 1347068; cut-off not given, nearly all actives have IC50 up to about 30 µM); conditions: SU-DIPG-XXV viability
# [16] = stronger effect = lower value, cell number ratio, induced over uninduced
# [17] = measured here: relative caspase fold change +Dox/-Dox
# [18] = measured here: total cells with miR-34 induction, stronger effect = lower value
# [19] = measured here: total cells without miR-34 induction
# [20] = MELAS cybrid survival, CellTiter-Glo 48 h, stronger effect = higher value
# [21] = Rieske KO mouse fibroblast survival, CellTiter-Glo 72 h
# [22] = at 0.5 µM, stronger effect = higher value
# [23] = measured here: combination with BGB IC20, at 0.005 µM
# [24] = measured here: combination with BGB IC40, at 0.005 µM
# [25] = measured here: combination with BGB IC40, at 0.05 µM
# [26] = measured here: combination with cisplatin, at 0.5 µM, stronger effect = higher value
# [27] = measured here: combination with cisplatin, at 5 µM, stronger effect = higher value
# [28] = measured here: with BGB IC20 combination, at 0.5 µM
# [29] = measured here: with cisplatin IC20 combination, at 0.5 µM
# [30] = measured here: 5 uM single agent, at 5 µM
# [31] = measured here: combination with cisplatin, at 0.5 µM
# [32] = measured here: combination with cisplatin, at 5 µM
# [33] = measured here: with BGB IC20, at 0.5 µM
# [34] = measured here: with BGB IC20, at 5 µM
# [35] = measured here: with cisplatin IC20, at 0.5 µM
# [36] = measured here: with cisplatin IC20, at 5 µM
# [37] = measured here: combination with BGB at IC20, at 0.5 µM
# [38] = measured here: combination with cisplatin at IC20, at 0.5 µM
# [39] = measured here: combo with BGB at IC20, at 0.5 µM
# [40] = measured here: combo with cisplatin at IC20, at 0.5 µM
# Mitogen-activated protein kinase 7 (Homo sapiens), sequence (Q13164 whole entry, looked up, the tested form may be a part): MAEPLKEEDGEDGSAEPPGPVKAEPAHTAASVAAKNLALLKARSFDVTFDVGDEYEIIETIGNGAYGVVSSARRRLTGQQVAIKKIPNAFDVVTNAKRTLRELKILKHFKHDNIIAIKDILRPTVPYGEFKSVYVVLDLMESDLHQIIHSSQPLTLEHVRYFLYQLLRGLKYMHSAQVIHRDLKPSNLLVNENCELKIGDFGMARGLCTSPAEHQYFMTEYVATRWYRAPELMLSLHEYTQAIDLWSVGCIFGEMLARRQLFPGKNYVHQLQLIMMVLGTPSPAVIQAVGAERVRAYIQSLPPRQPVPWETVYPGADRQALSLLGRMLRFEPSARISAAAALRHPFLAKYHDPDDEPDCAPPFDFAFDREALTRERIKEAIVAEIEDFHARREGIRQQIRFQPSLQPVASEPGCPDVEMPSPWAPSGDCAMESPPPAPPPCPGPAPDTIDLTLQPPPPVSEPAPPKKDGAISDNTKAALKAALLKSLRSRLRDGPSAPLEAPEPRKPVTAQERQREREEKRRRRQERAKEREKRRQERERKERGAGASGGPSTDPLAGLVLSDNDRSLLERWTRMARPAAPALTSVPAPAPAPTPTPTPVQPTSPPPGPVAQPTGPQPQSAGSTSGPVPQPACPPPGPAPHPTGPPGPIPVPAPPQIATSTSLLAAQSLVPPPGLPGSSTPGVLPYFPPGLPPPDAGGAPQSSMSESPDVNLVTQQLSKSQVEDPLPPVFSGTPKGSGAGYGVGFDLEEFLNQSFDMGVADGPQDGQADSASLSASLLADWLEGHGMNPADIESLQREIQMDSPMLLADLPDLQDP
# NAD(+) hydrolase SARM1 (Homo sapiens), sequence (Q6SZW1 whole entry, looked up, the tested form may be a part): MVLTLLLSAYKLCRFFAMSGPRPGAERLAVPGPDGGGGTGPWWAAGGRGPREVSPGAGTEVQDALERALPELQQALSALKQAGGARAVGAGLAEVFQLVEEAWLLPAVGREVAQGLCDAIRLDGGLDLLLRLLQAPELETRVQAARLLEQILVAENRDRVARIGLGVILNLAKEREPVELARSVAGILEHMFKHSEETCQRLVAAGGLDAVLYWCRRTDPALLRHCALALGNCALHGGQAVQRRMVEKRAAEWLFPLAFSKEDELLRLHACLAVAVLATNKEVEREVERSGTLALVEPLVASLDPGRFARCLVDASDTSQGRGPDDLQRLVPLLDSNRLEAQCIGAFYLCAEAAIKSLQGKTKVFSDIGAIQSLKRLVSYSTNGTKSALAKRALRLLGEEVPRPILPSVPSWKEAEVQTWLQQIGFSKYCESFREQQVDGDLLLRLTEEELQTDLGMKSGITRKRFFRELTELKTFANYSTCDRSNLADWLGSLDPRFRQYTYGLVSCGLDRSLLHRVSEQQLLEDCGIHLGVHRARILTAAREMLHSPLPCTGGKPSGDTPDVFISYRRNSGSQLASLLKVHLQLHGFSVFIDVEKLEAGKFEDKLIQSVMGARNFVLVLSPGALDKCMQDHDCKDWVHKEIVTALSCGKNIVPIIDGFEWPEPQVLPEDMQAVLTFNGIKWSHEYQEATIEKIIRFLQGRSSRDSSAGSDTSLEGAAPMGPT
structure (smiles),measurement,setting,value
Cc1onc(-c2ccccc2Cl)c1C(=O)N[C@@H]1C(=O)N2[C@@H]1SC(C)(C)[C@@H]2C(=O)O,outcome,[1],inactive
same,fold change,[2]; [16],0.913 (inactive) and 0.866 (inactive)
same,fold change,[2]; [17],1.38 and 0.839
same,cell count,[2]; [18],8800 and 10900
same,cell count,[2]; [19],9640 and 12500
same,z-score,[3]; [20],1.06 (inactive)
same,z-score,[3]; [21],0.283
same,remaining NAD,[4],10 nM (inactive)
same,luciferase signal,[5],24 AU (inactive)
Cc1ccnc2c1NC(=O)c1cccnc1N2C1CC1,outcome,[1],inactive
same,fold change,[2]; [16],0.867 (inactive) and 0.916 (inactive) and 0.818 (inactive)
same,fold change,[2]; [17],1 and 1.53 and 1.78
same,cell count,[2]; [18],8040 and 8950 and 7970
same,cell count,[2]; [19],9270 and 9770 and 9750
same,z-score,[3]; [20],-0.331 (inactive) and -0.443 (inactive)
same,z-score,[3]; [21],0.346 and -0.451
same,remaining NAD,[4],10 nM (inactive)
same,z-score,[6],0.47 (inactive)
same,inhibition,[7]; [22],65.5% (inactive)
same,inhibition,[7]; [23],-14.8%
same,inhibition,[7]; [24],-23.6%
same,inhibition,[7]; [25],-7.3%
same,inhibition,[7]; [26],96.2%
same,inhibition,[7]; [27],-8.68%
same,inhibition,"[8]; BGB combo, at 5 µM",-9.4%
same,inhibition,[8]; at 0.5 µM,-11.8% (inactive)
same,inhibition,"[8]; cisplatin combo, at 5 µM",24.4%
same,inhibition,[8]; [28],-18.3%
same,inhibition,[8]; [29],0.871%
same,inhibition,"[8]; single agent, at 5 µM",-21.1%
same,inhibition,"[9]; BGB IC20 combo, at 0.005 µM",7.31%
same,inhibition,"[9]; BGB IC40 combo, at 0.005 µM",-7.13%
same,inhibition,"[9]; BGB IC40 combo, at 0.05 µM",-20.9%
same,inhibition,[9]; at 0.5 µM,-20.4% (inactive)
same,inhibition,"[9]; cisplatin combo, at 0.05 µM",-24.3%
same,inhibition,"[9]; cisplatin combo, at 0.5 µM",-22.4%
same,inhibition,"[9]; cisplatin combo, at 5 µM",-11%
same,inhibition,[9]; [30],-28.4%
same,inhibition,[10]; at 0.5 µM,-9.83% (inactive)
same,inhibition,[10]; [25],-16.2%
same,inhibition,[10]; [31],15.1%
same,inhibition,[10]; [32],29.5%
same,inhibition,[11]; at 0.5 µM,-11.8% (inactive)
same,inhibition,[11]; [33],-22.9%
same,inhibition,[11]; [34],53.6%
same,inhibition,[11]; [35],-9.99%
same,inhibition,[11]; [36],-37.2%
same,inhibition,"[11]; single agent, at 5 µM",-7.51%
same,inhibition,[12]; at 0.5 µM,-33.2% (inactive)
same,inhibition,[12]; [37],-9.42%
same,inhibition,[12]; [38],-39.8%
same,inhibition,[13]; at 0.5 µM,-18.2% (inactive)
same,inhibition,[13]; [39],-13%
same,inhibition,[13]; [40],-23.9%
O=C(c1ccc(F)cc1)C1CCN(CCn2c(=O)[nH]c3ccccc3c2=O)CC1,outcome,[1],inactive
same,outcome,[14],inactive
same,z-score,[3]; [20],-0.256 (inactive) and 0.859 (inactive) and 1.46 (inactive)
same,z-score,[3]; [21],0.928 and -0.102 and 0.875
same,remaining NAD,[4],10 nM (inactive)
same,z-score,[6],0.47 (inactive) and 0.155 (inactive) and 0.975 (inactive)
Cc1oncc1C(=O)Nc1ccc(C(F)(F)F)cc1,outcome,[1],inactive
same,outcome,[15],inactive
same,outcome,[14],inactive
same,z-score,[3]; [20],-0.557 (inactive) and -0.339 (inactive) and -0.166 (inactive)
same,z-score,[3]; [21],0.617 and 0.893 and 0.301
same,remaining NAD,[4],10 nM (inactive)
same,luciferase signal,[5],120 AU (inactive)
same,z-score,[6],1.22 (inactive) and 1.26 (inactive) and 0.055 (inactive)
same,inhibition,[7]; [22],-30.3% (inactive)
same,inhibition,[7]; [23],-32.3%
same,inhibition,[7]; [24],-17.1%
same,inhibition,[7]; [25],-23.8%
same,inhibition,[7]; [26],-32.5%
same,inhibition,[7]; [27],34.4%
same,inhibition,"[8]; BGB combo, at 5 µM",22.1%
same,inhibition,[8]; at 0.5 µM,-14.7% (inactive)
same,inhibition,"[8]; cisplatin combo, at 5 µM",36.7%
same,inhibition,[8]; [28],2.4%
same,inhibition,[8]; [29],-16.7%
same,inhibition,"[8]; single agent, at 5 µM",48%
same,inhibition,"[9]; BGB IC20 combo, at 0.005 µM",16.5%
same,inhibition,"[9]; BGB IC40 combo, at 0.005 µM",-7.12%
same,inhibition,"[9]; BGB IC40 combo, at 0.05 µM",33.8%
same,inhibition,[9]; at 0.5 µM,-22.9% (inactive)
same,inhibition,"[9]; cisplatin combo, at 0.05 µM",31.4%
same,inhibition,"[9]; cisplatin combo, at 0.5 µM",-18.9%
same,inhibition,"[9]; cisplatin combo, at 5 µM",-28.5%
same,inhibition,[9]; [30],9.62%
same,inhibition,[10]; at 0.5 µM,-18.1% (inactive)
same,inhibition,[10]; [25],-48.9%
same,inhibition,[10]; [31],-43.1%
same,inhibition,[10]; [32],-31%
same,inhibition,[11]; at 0.5 µM,-9.93% (inactive)
same,inhibition,[11]; [33],-10.4%
same,inhibition,[11]; [34],14.1%
same,inhibition,[11]; [35],-18.2%
same,inhibition,[11]; [36],0.987%
same,inhibition,"[11]; single agent, at 5 µM",24.3%
same,inhibition,[12]; at 0.5 µM,-47.6% (inactive)
same,inhibition,[12]; [37],-10.4%
same,inhibition,[12]; [38],-126%
same,inhibition,[13]; at 0.5 µM,1.82% (inactive)
same,inhibition,[13]; [39],-13.1%
same,inhibition,[13]; [40],15.3%
Cc1onc(-c2ccccc2)c1C(=O)N[C@@H]1C(=O)N2[C@@H]1SC(C)(C)[C@@H]2C(=O)O,outcome,[1],inactive
same,fold change,[2]; [16],0.877 (inactive)
same,fold change,[2]; [17],6.72
same,cell count,[2]; [18],9940
same,cell count,[2]; [19],11300
same,z-score,[3]; [20],0.677 (inactive) and 0.0608 (inactive)
same,z-score,[3]; [21],-0.0856 and 0.018
same,remaining NAD,[4],10 nM (inactive)
same,luciferase signal,[5],64 AU (inactive)
same,z-score,[6],0.945 (inactive)
CC(C)c1nc(CN(C)C(=O)N[C@H](C(=O)N[C@@H](Cc2ccccc2)C[C@H](O)[C@H](Cc2ccccc2)NC(=O)OCc2cncs2)C(C)C)cs1,outcome,[1],inactive
same,z-score,[3]; [20],-1.48 (inactive)
same,z-score,[3]; [21],0.534
same,remaining NAD,[4],10 nM (inactive)
COc1cc2nc(N3CCN(C(=O)C4COc5ccccc5O4)CC3)nc(N)c2cc1OC (stereo not given),AC50,[1],23.5 µM (active)
same,outcome,[14],inactive
same,z-score,[3]; [20],-0.637 (inactive) and 1.46 and 0.739
same,z-score,[3]; [21],1.03 and 2.18 and 2.11
same,remaining NAD,[4],10 nM (inactive)
same,luciferase signal,[5],32 AU (inactive)
same,z-score,[6],-0.385 (inactive) and -0.73 (inactive) and 0.525 (inactive)
Cc1cccc(N(C)C(=S)Oc2ccc3ccccc3c2)c1,outcome,[1],inactive
same,outcome,[15],inactive
same,fold change,[2]; [16],0.98 (inactive) and 0.897 (inactive) and 0.793 (inactive)
same,fold change,[2]; [17],1.24 and 1.29 and 1.54
same,cell count,[2]; [18],8090 and 8100 and 9280
same,cell count,[2]; [19],8260 and 9020 and 11700
same,z-score,[3]; [20],-0.305 (inactive) and 0.185 (inactive)
same,z-score,[3]; [21],0.765 and 0.376
same,remaining NAD,[4],10 nM (inactive)
same,luciferase signal,[5],112 AU (inactive)
